Source: PubChem
A selection: hits, their analogues and other compounds. The true share with any hit is near 3.6%.
BoNT A protease: inhibitors of Botulinum neurotoxin A light chain protease | multiplex microsphere protease substrate cleavage, flow cytometry | inhibition, % at 10 µM | 360,000 tested, 0.17% active | AID 588499; note: plate controls were buffer without enzyme for full effect and enzyme alone for no effect
BJeLR viability: BJeLR cell viability loss; 300,000 tested, 0.17% active; BJeLR (HRASV12) viability, CellTiter-Glo ATP luminescence, 48 h; inhibition, % (concentration not given with the values); in the data active = inhibition above about 50%; inconclusive = no clear call, values can overlap the other calls
SARS 3CLpro inh-1: SARS-CoV 3CLpro protease inhibition | inhibition, % at 6 µM | recombinant SARS-CoV 3CLpro, quenched FRET peptide cleavage | 290,000 tested, 0.14% active | AID 1706 | P0C6X7; in the data active = inhibition above about 12%
BoNT-F LC inh: inhibitors of Botulinum neurotoxin F light chain protease. Multiplex microsphere protease cleavage assay, flow cytometry. inhibition, % at 10 µM. 360,000 tested, 0.22% active. AID 588497; in the data active = inhibition above about 35%, passing the limit was not always enough; inconclusive = no clear call, values can overlap the other calls; note: plate controls were buffer without enzyme for full effect and enzyme alone for no effect
Autofluor counter: flagged as autofluorescent in microsphere protease counterscreen; compound autofluorescence counterscreen, microsphere flow cytometry; hits give high values; fluorescence intensity (concentration not given with the values); 360,000 tested, 3.1% active; in the data active = fluorescence intensity above about 16000; inconclusive = no clear call, values can overlap the other calls
Anthrax LF prot: blocks Bacillus anthracis lethal factor protease; inhibition, % at 10 µM; 360,000 tested, 0.12% active; multiplex microsphere protease cleavage assay, LF; P15917; note: plate controls were buffer without enzyme for full effect and enzyme alone for no effect
SARS 3CLpro inh-2: SARS 3CLpro inhibition, confirmation assay | shares compounds with SARS 3CLpro inh-1 | QFRET protease activity assay | inhibition, % at 6 µM | 380 tested, 36% active | AID 1879; in the data active = inhibition above about 13%
* marks the source's active call; other numbers are inactive results; u = inconclusive; x = not tested or not shown. Cut-off read from the data, not from the text of the source, unless noted: active = inhibition above about 30%; inconclusive = no clear call, values can overlap the other calls; inactive = below that.

SMILES	BoNT A protease	BJeLR viability	SARS 3CLpro inh-1	BoNT-F LC inh	Autofluor counter	Anthrax LF prot	SARS 3CLpro inh-2
COc1cccc(NC(=O)c2csc3c2CCCC3)c1	0.1	-4.2	8.4	-3.7	2482	1.9	x
CCOCCCn1c(=S)[nH]c2cc(C(=O)NCCCN(CC)CC)ccc2c1=O	0.0	13.8	4.3	-4.7	4630	-5.2	x
Cc1cccc(Nc2nnc(SCC(=O)Nc3ncc(C(F)(F)F)cc3Cl)s2)c1C	1.5	-12.7	13.3*	1.1	7828	-0.1	2.6
Cc1ccccc1NC1=NS(=O)(=O)c2ccccc21	-0.8	-1.0	3.0	-4.9	5293	-4.0	x
Cc1ccc(C)c(NC(=O)CN2C(=O)CC(C)S(=O)(=O)c3ccccc32)c1 (stereo not given)	-3.5	2.3	1.1	-8.8	4776	-1.6	x
CCc1ccc(CNCCc2ccccc2F)cc1	0.1	-2.1	-0.3	-8.3	2112	-1.5	x
CC(C)CNS(=O)(=O)c1ccc(CCC(=O)Nc2cc(Cl)ccc2Oc2ccccc2)cc1	0.4	1.3	12.4*	10.2	5187	-2.6	0.8
CC(OC(=O)c1cccc(-n2cnnn2)c1)C(=O)c1ccccc1 (stereo not given)	-0.7	-1.2	x	-1.4	6397	-4.1	x
CC(C)C12CN(C(=O)c3ccccc3[N+](=O)[O-])CC(C(C)C)(CN(C(=O)c3ccccc3[N+](=O)[O-])C1)C2=O	u	9.1	29.3*	u	4740	-4.8	34.8*
Cc1c(OCC(=O)N[C@@H](Cc2c[nH]c3ccccc23)C(=O)O)ccc2c1oc(=O)c1ccccc12	0.5	7.8	13.8*	-6.3	5330	4.0	8.8
CSc1ccccc1OCc1cc(C(=O)N(C)Cc2cnccn2)no1	-0.1	-5.8	14.2*	-2.9	u	0.1	1.1
CC(C)c1ccc(NC(=O)CSc2nc3ccsc3c(=O)n2Cc2ccc(C(=O)O)cc2)cc1	0.2	-10.3	13.3*	0.8	4322	-1.5	5.2
COC(=O)c1ccc(NC(=O)c2ccc(NC(=O)c3ccco3)cc2)cc1	-1.3	4.2	13.4*	2.9	6469	-1.0	-1.2
Oc1ccc(-c2onc(C(F)(F)F)c2-c2cscn2)c(O)c1	-0.1	1.6	-4.7	-1.3	2935	1.6	x
Cc1ccc(-c2nc(=S)c3c(n2Cc2ccco2)CCCC3)cc1	0.1	x	-3.7	-1.3	3147	-4.2	x
O=C(Cn1nnc(-c2ccccc2NC(=O)c2ccccc2F)n1)NCc1ccco1	0.3	1.7	12.4*	-0.6	4637	-3.9	0.8
COc1ccc(S(=O)(=O)N(C)CC(=O)Nc2ccc(C(N)=O)cc2)cc1OC	-0.8	4.2	0.0	-2.3	3332	2.1	x
CCCc1nc2oc3c(NCc4ccccn4)ncnc3c2c2c1COC(C)(C)C2	-1.3	4.3	-1.0	-18.0	3739	-3.3	x
O=C(O)COc1ccccc1-c1ccccc1	0.8	-4.0	-4.2	-3.9	6179	-9.8	x
O=C(Cc1ccccc1Cl)Nc1cc(S(=O)(=O)N2CCOCC2)ccc1N1CCOCC1	1.9	x	x	-0.5	7917	-10.0	x
COC(=O)c1ccc(CNC(=O)C2CCC(=O)N(CCc3ccccc3)C2)cc1 (stereo not given)	-4.5	-5.9	-3.8	-8.8	7818	-1.0	x
COC(=O)CC1COc2ccccc2N1C(=O)/C=C/c1ccccc1 (stereo not given)	-2.6	-4.7	45.7*	-7.1	3369	2.2	-1.3
Cc1ccccc1Nc1nnc(SCC(=O)Nc2ncc(C(F)(F)F)cc2Cl)s1	-0.7	-1.9	19.7*	-5.0	1928	0.4	-4.3
Cc1cc(C)n(-c2nc3c(c(=O)[nH]c(=O)n3C)n2Cc2cccc(Br)c2)n1	-0.2	2.8	-6.6	-0.8	4282	0.3	x
CC(C)c1ccc(S(=O)(=O)Nc2ccc(SC(F)F)cc2)cc1	0.5	2.2	12.8*	-3.4	2265	0.6	4.9
SMILES	BoNT A protease	BJeLR viability	SARS 3CLpro inh-1	BoNT-F LC inh	Autofluor counter	Anthrax LF prot	SARS 3CLpro inh-2
COc1cccc(C(C(=O)NCc2ccco2)N(Cc2ccco2)C(=O)Cn2nnc3ccccc32)c1 (stereo not given)	-0.5	6.5	27.9*	4.2	2562	5.4	40.0*
COCCOC(=O)/C(C#N)=C/c1cn(Cc2ccccc2)nc1-c1cccnc1	0.5	6.1	15.8*	4.5	3744	-1.0	1.8
COc1ccccc1OC[C@H](O)CO	-1.1	-2.2	0.1	-18.4	6082	1.2	x
Cc1ccc(S(=O)(=O)N2CCN(S(=O)(=O)c3ccc4c(c3)OCCO4)CC2)cc1	-0.7	-7.4	12.3*	-1.0	2376	-2.1	-3.2
Cc1ccc(C)c(OC(C)C(=O)Nc2nccs2)c1 (stereo not given)	-0.1	-7.3	12.6*	-1.3	6067	4.3	0.0
COc1ccc(S(=O)(=O)Nc2ccc(F)cc2)cc1N(C)S(=O)(=O)c1ccc(Cl)cc1	-1.9	-2.0	17.0*	-22.2	13276	-1.3	-1.8
FC(F)(F)c1cccc(NC(=S)NNC(=S)NCc2ccccc2)c1	0.2	-9.8	13.6*	1.9	10232	-1.7	1.5
CC[C@@]12C(=O)N(c3cccc(F)c3)C(=O)N1[C@H](c1ccc(F)cc1)[C@@H]1C(=O)N(C3CCCCC3)C(=O)[C@@H]12	0.3	15.3	16.3*	-7.5	3344	-6.5	8.1
COc1cc(CCC(=O)OCC(=O)Nc2sccc2C(N)=O)cc(OC)c1OC	1.3	x	x	-2.1	5066	-2.9	x
OCCNCc1cccc(-c2ccccc2)c1O	-0.4	x	x	-3.3	3827	-3.7	x
COc1cccc(NC(=O)CN(C)C(=O)c2cc(S(=O)(=O)N3CCCCCC3)ccc2OC)c1	-0.5	x	x	-1.5	3581	-5.0	x
O=C(/C=C/c1cc([N+](=O)[O-])ccc1OC(F)F)NCc1ccc(Cl)cc1	-0.5	1.6	5.3	-11.1	2333	-1.3	x
COc1ccc(NS(=O)(=O)c2ccc3oc(Nc4ccc5c(c4)OCCO5)nc3c2)cc1	0.6	0.7	13.3*	1.8	2618	-2.6	5.5
Cc1cc(=O)oc2cc(NC(=O)c3ccccc3OC(F)F)ccc12	-2.3	-0.1	13.1*	-17.4	3831	0.2	-1.5
COc1ccccc1NC(=O)c1ccc2c(c1)N(CC(=O)NC(C)(C)C)C(=O)C(C)(C)O2	0.9	-3.6	-8.1	11.9	3464	3.6	x
CC(=O)N(C)c1ccc(NS(=O)(=O)c2cc(Cl)ccc2Cl)cc1	0.1	1.0	13.5*	1.1	2253	-0.5	-1.5
COc1ccc(N(C(=O)Cn2nnc3ccccc32)C(C(=O)NCc2ccco2)c2ccc(C)o2)cc1 (stereo not given)	-0.5	1.6	21.3*	-15.0	3851	-4.7	26.5*
C=C(C)C1CC=C(C)/C(=N/NC(=O)CNc2ccc(C)cc2C)C1 (stereo not given)	-0.6	-10.9	4.7	-4.2	2457	-1.2	x
Fc1cccc(/C=N/Nc2nncc3ccccc23)c1	-1.2	4.5	-4.4	13.5	3485	24.9	x
